Compounds without any hit were thinned out: in the full panel of roughly 83,000, 20% have a hit.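 Plates (96-well) were seeded with cells, treated with compound at one concentration, and incubated for 48 hours before percent growth was determined.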
Columns and labels:
Assay in all cases: NCI-60 one-dose screen, 48 h (100 = growth as untreated, 0 = no growth, -100 = all killed)
Details in all cases: 10 µM unless noted; active = growth percent below 10; inactive = the rest
NCI-H23 lung = tested on: NCI-H23 lung
NCI-H226 lung = tested on: NCI-H226 lung
NCI-H322M lung = tested on: NCI-H322M lung
HOP-62 NSCLC = tested on: HOP-62 NSCLC
NCI-H460 lung = tested on: NCI-H460 lung
HOP-92 NSCLC = tested on: HOP-92 NSCLC
NCI-H522 lung = tested on: NCI-H522 lung
A549/ATCC NSCLC = tested on: A549/ATCC NSCLC
786-0 renal = tested on: 786-0 renal
COLO 205 colon = tested on: COLO 205 colon
K-562 leukemia = tested on: K-562 leukemia
MALME-3M melanoma = tested on: MALME-3M melanoma
MDA-MB-231 breast = tested on: MDA-MB-231 breast
RXF 393 renal = tested on: RXF 393 renal
SF-268 CNS = tested on: SF-268 CNS
SF-295 CNS = tested on: SF-295 CNS
SF-539 CNS = tested on: SF-539 CNS
UACC-257 melanoma = tested on: UACC-257 melanoma
M14 melanoma = tested on: M14 melanoma
DU-145 prostate = tested on: DU-145 prostate

Measured: growth

CCOP(=O)(NC(c1ccccc1)c1ccccc1)OCC
inactive: NCI-H23 lung 108% | NCI-H226 lung 103% | NCI-H322M lung 99% | HOP-62 NSCLC 95.5% | NCI-H460 lung 107% | HOP-92 NSCLC 89.7% | NCI-H522 lung 113% | A549/ATCC NSCLC 106% | 786-0 renal 102% | COLO 205 colon 100% | K-562 leukemia 114% | MALME-3M melanoma 89.7% | MDA-MB-231 breast 106% | RXF 393 renal 113% | SF-268 CNS 104% | SF-295 CNS 102% | SF-539 CNS 115% | UACC-257 melanoma 97.8% | M14 melanoma 105%

COC(=O)C1=C(C)C(=O)CC1
inactive: NCI-H23 lung 120% | NCI-H226 lung 109% | NCI-H322M lung 115% | HOP-62 NSCLC 114% | NCI-H460 lung 118% | HOP-92 NSCLC 113% | NCI-H522 lung 101% | A549/ATCC NSCLC 112% | 786-0 renal 108% | COLO 205 colon 141% | K-562 leukemia 96.1% | MALME-3M melanoma 137% | MDA-MB-231 breast 102% | RXF 393 renal 143% | SF-268 CNS 111% | SF-295 CNS 135% | SF-539 CNS 109% | UACC-257 melanoma 110% | M14 melanoma 105%

CCCC(OC(C)=O)c1ccc2c(c1)OCO2 (stereo unspecified)
inactive: NCI-H23 lung 97.7% | NCI-H226 lung 99.4% | NCI-H322M lung 97.8% | HOP-62 NSCLC 98.7% | NCI-H460 lung 106% | NCI-H522 lung 103% | A549/ATCC NSCLC 104% | 786-0 renal 100% | COLO 205 colon 107% | DU-145 prostate 104% | K-562 leukemia 99% | MALME-3M melanoma 91.9% | MDA-MB-231 breast 113% | RXF 393 renal 104% | SF-268 CNS 102% | SF-295 CNS 105% | SF-539 CNS 105% | UACC-257 melanoma 94.9%

O=S(Cc1ccccc1)/C(=C/NC(=S)Nc1cc(Cl)ccc1Cl)c1ccccc1 (stereo unspecified)
inactive: NCI-H23 lung 97.1% | NCI-H226 lung 101% | NCI-H322M lung 93.7% | HOP-62 NSCLC 92.8% | NCI-H460 lung 107% | HOP-92 NSCLC 101% | NCI-H522 lung 85% | A549/ATCC NSCLC 96.8% | 786-0 renal 102% | COLO 205 colon 109% | DU-145 prostate 106% | MDA-MB-231 breast 100% | RXF 393 renal 103% | SF-268 CNS 93.1% | SF-295 CNS 103% | SF-539 CNS 115% | UACC-257 melanoma 99.5%

CCCCCCCCCCCCCC/C=C\C(CC(=O)O)C(=O)O (stereo unspecified)
inactive: NCI-H23 lung 108% | NCI-H226 lung 109% | NCI-H322M lung 117% | HOP-62 NSCLC 105% | NCI-H460 lung 106% | NCI-H522 lung 107% | A549/ATCC NSCLC 103% | 786-0 renal 103% | COLO 205 colon 97.7% | DU-145 prostate 110% | K-562 leukemia 154% | MALME-3M melanoma 123% | MDA-MB-231 breast 102% | RXF 393 renal 117% | SF-268 CNS 103% | SF-295 CNS 110% | SF-539 CNS 108% | UACC-257 melanoma 107% | M14 melanoma 103%

S=C=Nc1ccc2ccccc2c1
inactive: NCI-H23 lung 96.9% | NCI-H226 lung 101% | NCI-H322M lung 109% | HOP-62 NSCLC 98.3% | NCI-H460 lung 105% | HOP-92 NSCLC 79% | NCI-H522 lung 97.3% | A549/ATCC NSCLC 100% | COLO 205 colon 111% | DU-145 prostate 107% | K-562 leukemia 96% | MALME-3M melanoma 102% | MDA-MB-231 breast 117% | RXF 393 renal 110% | SF-268 CNS 108% | SF-295 CNS 108% | SF-539 CNS 99.9% | UACC-257 melanoma 99.7% | M14 melanoma 103%

Oc1cc(O)c2c(c1)O[C@H](c1ccc(O)c(O)c1)[C@@H](O)C2
inactive: NCI-H23 lung 95.2% | NCI-H226 lung 96.6% | NCI-H322M lung 105% | HOP-62 NSCLC 107% | NCI-H460 lung 113% | HOP-92 NSCLC 98.5% | NCI-H522 lung 89.5% | A549/ATCC NSCLC 97% | 786-0 renal 106% | COLO 205 colon 108% | K-562 leukemia 104% | MALME-3M melanoma 103% | MDA-MB-231 breast 98.4% | RXF 393 renal 113% | SF-295 CNS 97.8% | SF-539 CNS 111% | UACC-257 melanoma 101% | M14 melanoma 112%

CCOC(=O)/C(O)=C(\C=N\C(=S)Nc1ccc(Cl)c(Cl)c1)C(=O)OCC
inactive: NCI-H23 lung 87.3% | NCI-H226 lung 75.2% | NCI-H322M lung 106% | HOP-62 NSCLC 94.3% | NCI-H460 lung 106% | HOP-92 NSCLC 95.5% | NCI-H522 lung 71.4% | A549/ATCC NSCLC 101% | 786-0 renal 115% | COLO 205 colon 92.9% | K-562 leukemia 92.7% | MALME-3M melanoma 89.3% | MDA-MB-231 breast 94.3% | RXF 393 renal 97.9% | SF-268 CNS 104% | SF-295 CNS 105% | SF-539 CNS 73.9% | UACC-257 melanoma 98.6% | M14 melanoma 93.2%

Oc1cccnc1CN1CCCC1
inactive: NCI-H23 lung 100% | NCI-H226 lung 97.9% | NCI-H322M lung 102% | HOP-62 NSCLC 111% | NCI-H460 lung 107% | HOP-92 NSCLC 79.7% | NCI-H522 lung 97.1% | A549/ATCC NSCLC 98.2% | COLO 205 colon 103% | DU-145 prostate 113% | K-562 leukemia 99.5% | MALME-3M melanoma 107% | MDA-MB-231 breast 105% | RXF 393 renal 116% | SF-268 CNS 104% | SF-295 CNS 113% | SF-539 CNS 102% | UACC-257 melanoma 98.3%

Reference: PubChem BioAssay (NCI)
